Source: PubChem BioAssay (several laboratories)
Measles CPE: protection of cells from measles virus | Measles virus-infected cells, CPE protection, absorbance | protection (pct of control), % at 4 µM | 1.5% of 140,000 active | AID 841; in the data active means protection mostly above about 24%, no sharp cut-off; inactive means mostly below about 26%
CYP2C9 activ: increases human cytochrome P450 2C9 activity | P11712 | recombinant CYP2C9, luciferin-H conversion, luminescence; active compounds read high; factor 1 = untreated enzyme, 0 = blocked | activation factor at 5 µM | 1.4% of 96,000 active | AID 1024;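 active means activation factor of 2 or more for CYP2C9 at a 5 µM dose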
Target sequence (P11712 whole entry, looked up): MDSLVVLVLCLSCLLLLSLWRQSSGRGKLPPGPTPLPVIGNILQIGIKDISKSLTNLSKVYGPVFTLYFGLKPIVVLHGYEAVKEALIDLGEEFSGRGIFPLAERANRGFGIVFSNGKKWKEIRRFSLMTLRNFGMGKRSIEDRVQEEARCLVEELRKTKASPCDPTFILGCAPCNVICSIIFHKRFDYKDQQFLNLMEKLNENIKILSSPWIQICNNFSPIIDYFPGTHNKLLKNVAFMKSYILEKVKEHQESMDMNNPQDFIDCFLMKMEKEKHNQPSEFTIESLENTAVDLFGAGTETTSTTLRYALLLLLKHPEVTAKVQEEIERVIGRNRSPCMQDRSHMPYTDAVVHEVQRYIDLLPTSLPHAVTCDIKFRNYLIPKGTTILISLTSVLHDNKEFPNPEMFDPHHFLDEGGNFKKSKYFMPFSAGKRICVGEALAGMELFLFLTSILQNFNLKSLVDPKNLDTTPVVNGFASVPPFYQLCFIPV
CYP2C9 inhib: human CYP2C9 inhibition; P11712; CYP2C9 Supersomes, luciferin-H conversion, luminescence; inhibition, % at 5 µM; 20% of 96,000 active; AID 777;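 active means blocking of liver enzyme CYP2C9 beyond about 50% at 5 µM, limit read from the data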
CYP2C19 inhib: blocks human cytochrome P450 2C19 | P33261 | CYP2C19 Supersomes, luciferin-H EGE luminescence, 30 min | inhibition, % at 5 µM | 21% of 96,000 active;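 active means CYP2C19 inhibition above a set limit at 5 µM in the primary screen, cut at about 50% in these data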
CYP2C19 activ: cytochrome P450 2C19 (human) activation; activation factor at 5 µM; P33261; recombinant CYP2C19, luciferin-H EGE luminescence; active compounds read high; 0 = fully inhibited enzyme, 1 = untreated enzyme; 96,000 tested, under 10 active;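 active means activation factor of at least 2 at 5 µM in the primary screen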
Of the large screens only hits and unclear results are named; the others gave an inactive call. Most compounds without a hit are left out; they make up all but 22% or so of the library.

COc1cccc(C(=O)OCc2ccccc2C#N)c1O	CYP2C9 inhib 76, CYP2C19 inhib 92
O=C(CC(O)(c1ccccc1)C(F)(F)F)c1cccs1 (stereo not drawn)	none
CCc1cccc2c(C(=O)CSc3nncn3-c3ccccc3OC)c[nH]c12	none (no result: CYP2C9 activ, CYP2C9 inhib, CYP2C19 inhib, CYP2C19 activ)
O=C(CSc1ccccc1)Nc1cccc(NC(=O)c2ccco2)c1	none
CNc1c([N+](=O)[O-])cnn1-c1ccc(Cl)cc1Cl	CYP2C19 inhib 53
CCOC(=O)c1c(C)c(-c2ccccc2)n(CC(=O)N2CCCC2)c1C	CYP2C19 inhib 88
O=S(=O)(/C=C/c1ccccc1)Nc1ccc2c(c1)OCO2	CYP2C9 inhib 87, CYP2C19 inhib 100
COc1cc2c(cc1OC)C(=S)NC(C)(C)C2	none
Cc1cccc(-n2ncc3c(N4CC(C)CC(C)C4)ncnc32)c1 (stereo not drawn)	CYP2C9 inhib 81
CCN(CC)S(=O)(=O)c1ccc(C(=O)NCCCN=C2NS(=O)(=O)c3ccccc32)cc1	none (no result: CYP2C9 activ, CYP2C9 inhib, CYP2C19 inhib, CYP2C19 activ)
CCCNC(=O)C1CCN(S(=O)(=O)c2ccc(-c3nn[nH]n3)cc2)CC1	CYP2C9 inhib 83
Cc1cc(C)c(S(=O)(=O)Nc2ccc(O)cc2)cc1C	CYP2C19 inhib 97
O=C(CSc1ccc(-c2ccco2)nn1)c1ccc(F)cc1	none (no result: CYP2C9 activ, CYP2C9 inhib, CYP2C19 inhib, CYP2C19 activ)
COC(=O)c1ccc(OC)c(CSc2nnc(-c3ccc(C(C)(C)C)cc3)o2)c1	CYP2C9 inhib 84, CYP2C19 inhib 90
c1ccc(-n2ncc3c(NCc4ccco4)ncnc32)cc1	CYP2C9 inhib 59, CYP2C19 inhib 50
CCn1c(SCC(=O)NC2CCCC2)nnc1-c1c[nH]c2ccccc12	CYP2C9 inhib 78.5
CC(C)OCCCNC(=O)CN1CCN(Cc2ccccc2Cl)C1=O	CYP2C9 inhib 52
CCCOc1ccc(C(=O)NC(=S)Nc2nc(C)c(C(=O)N(C)C)s2)cc1	CYP2C19 inhib 63
O=C(c1ccccc1Nc1ccc(SC(F)F)cc1)N1CCCCCC1	CYP2C9 inhib 59.6, CYP2C19 inhib 84.3
CC(C)(C)CC(=O)NCCCCCCNC(=O)CC(C)(C)C	none (no result: CYP2C9 activ, CYP2C9 inhib, CYP2C19 inhib, CYP2C19 activ)
Cc1ccc(NS(=O)(=O)c2cc(C(=O)NCc3ccccn3)ccc2Cl)cc1	CYP2C9 inhib 55, CYP2C19 inhib 73
O=C(CSc1nnc(CNc2ccc(Cl)cc2)o1)Nc1nc2c(s1)CCCC2	none
O=C(NC1CC2CCCC(C1)N2CC(=O)N1CCCc2ccccc21)C1CCCCC1 (stereo not drawn)	none (no result: CYP2C9 activ, CYP2C9 inhib, CYP2C19 inhib, CYP2C19 activ)
CCc1nnc(NC(=O)c2ccncc2)s1	none
O=C(O)CCc1nn2cc(-c3ccccc3)nc2[nH]c1=O	none (no result: CYP2C9 activ, CYP2C9 inhib, CYP2C19 inhib, CYP2C19 activ)
CC(=O)Nc1ccc(N2N=C(C)C(N=Nc3ccccc3)C2=O)cc1 (stereo not drawn)	none (no result: CYP2C9 activ, CYP2C9 inhib, CYP2C19 inhib, CYP2C19 activ)
CCOC(=O)c1c(C)oc2c1c(C(c1ccncc1)N1CCOCC1)c(O)c1ccccc12 (stereo not drawn)	CYP2C9 inhib 97, CYP2C19 inhib 98
O=C(/C=C/c1ccccc1[N+](=O)[O-])Nc1cccnc1	none (no result: CYP2C9 activ, CYP2C9 inhib, CYP2C19 inhib, CYP2C19 activ)
Cc1c(C(=O)NCc2ccc3c(c2)OCO3)oc2ccc(Br)cc12	CYP2C9 inhib 97
Cc1cccc(OCCCC(=O)Nc2ccc(Br)cc2)c1	CYP2C19 inhib 59
CCc1ccc2[nH]c(=O)c(CN(Cc3ccccc3)C(=O)Nc3ccccc3OC)cc2c1	CYP2C9 inhib 90, CYP2C19 inhib 86
Cc1ccc(C(=O)NC(=S)Nc2cc(-c3nc4ccccc4s3)ccc2C)cc1	none
Cc1nn(-c2ccccc2)c(C)c1/C=N/NC(=O)c1cccs1	none (no result: CYP2C9 activ, CYP2C9 inhib, CYP2C19 inhib, CYP2C19 activ)
Cc1ccccc1-c1nc(S(=O)(=O)c2ccc(Br)cc2)c(NCc2cccnc2)o1	CYP2C9 inhib 66, CYP2C19 inhib 82
c1cnc(SCCOc2cccc3ccccc23)nc1	CYP2C19 inhib 57
Cc1nc([N+](=O)[O-])nn1C12CC3CC(CC(Cl)(C3)C1)C2	none (no result: CYP2C9 activ, CYP2C9 inhib, CYP2C19 inhib, CYP2C19 activ)
O=C(/C=C/c1cccs1)N1CCc2ccccc21	none (no result: CYP2C9 activ, CYP2C9 inhib, CYP2C19 inhib, CYP2C19 activ)
O=C(CN1CCC(NC(=O)c2ccc(F)cc2)CC1)NCc1ccccc1F	none (no result: Measles CPE)
COc1ccc(NS(=O)(=O)c2cc(C)ccc2C)cc1	CYP2C9 inhib 72, CYP2C19 inhib 82
COc1ccc(Nc2nc(N)nc(COc3ccc(OC)cc3)n2)cc1	none
CCOc1ccc(S(=O)(=O)Nc2ccc(C(=O)N/N=C(\C)c3ccc(-n4ccnc4)cc3)cc2)cc1	CYP2C9 inhib 99, CYP2C19 inhib 99
Cc1ccc(NS(=O)(=O)c2cc(C(=O)N3CCc4ccccc4C3)ccc2Cl)cc1	none
O=C(OC(C(=O)NC1CCCCC1)c1ccccc1)c1ccco1 (stereo not drawn)	none (no result: CYP2C9 activ, CYP2C9 inhib, CYP2C19 inhib, CYP2C19 activ)
C=CCn1nc([N+](=O)[O-])nc1Sc1cccc2cccnc12	none (no result: CYP2C9 activ, CYP2C9 inhib, CYP2C19 inhib, CYP2C19 activ)
NC(=O)CC[C@@H]1NC(=O)[C@H](CO)NC(=O)c2cc([N+](=O)[O-])cc(I)c2NCC[C@@H](C(N)=O)NC(=O)[C@H](Cc2ccc(O)cc2)NC1=O	none (no result: CYP2C9 activ, CYP2C9 inhib, CYP2C19 inhib, CYP2C19 activ)
O=c1cc(Cl)[nH]c(=O)n1CCNc1ncc(C(F)(F)F)cc1Cl	CYP2C9 inhib 100.0, CYP2C19 inhib 68.0
COc1ccc(C(=O)c2ccccc2)cc1Br	CYP2C9 activ 2.2
CCC(Sc1nc(C)cc(=O)[nH]1)C(=O)Nc1sc2c(c1C#N)CCCC2 (stereo not drawn)	none
Cc1cc(Nc2ccc(C)c(Br)c2)n2nc(C)nc2n1	none (no result: CYP2C9 activ, CYP2C9 inhib, CYP2C19 inhib, CYP2C19 activ)
CCOCC(=O)Nc1cc(C(=O)OC)cc(C(=O)OC)c1	none (no result: CYP2C9 activ, CYP2C9 inhib, CYP2C19 inhib, CYP2C19 activ)
c1cc2nnnn2nc1N1CCCCC1	none
CCc1ccc(OCc2nnc(SCCN3CCOCC3)n2C)cc1	none
Cc1cc(C)cc(C(=O)N2CC(C)OC(C)C2)c1 (stereo not drawn)	CYP2C9 inhib 88.3
COCc1[nH]nc2c1C(c1ccc(OC)cc1)C(C#N)=C(N)O2 (stereo not drawn)	none
COC(=O)c1ccc(CSc2nc3c(cnn3-c3ccc(C)c(C)c3)c(=O)[nH]2)o1	Measles CPE 30 (no result: CYP2C9 activ, CYP2C9 inhib, CYP2C19 inhib, CYP2C19 activ)
COC(=O)CSc1snnc1-c1ccc(Cl)cc1Cl	CYP2C19 inhib 77
CCOC(=O)C1(Nc2nccs2)Sc2ccccc2NC1=O (stereo not drawn)	CYP2C19 inhib 64
CN(C1CCCCC1)S(=O)(=O)c1ccc(NC(=O)C2CCCCC2C(=O)O)cc1 (stereo not drawn)	none
CCOc1ccc(-n2c(N)c(C(=O)NCc3ccco3)sc2=S)cc1	CYP2C9 inhib 57
CC(CCc1ccccc1)NC(=O)COc1ccc(S(=O)(=O)N2CCOCC2)cc1[N+](=O)[O-] (stereo not drawn)	none (no result: CYP2C9 activ, CYP2C9 inhib, CYP2C19 inhib, CYP2C19 activ)
CCOC(=O)c1ccccc1NC(=O)CSc1nnc(COc2ccccc2)n1CC	Measles CPE 53, CYP2C19 inhib 89
CSc1cccc(NS(=O)(=O)c2ccc3c(c2)oc(=O)n3C)c1	CYP2C9 inhib 53.0, CYP2C19 inhib 97.4
CCN1CCN(CC(=O)NC2CCCCC2)C(=O)C1=O	none (no result: CYP2C9 activ, CYP2C9 inhib, CYP2C19 inhib, CYP2C19 activ)
CC1CN(S(=O)(=O)c2cccc(C(=O)OCC(=O)c3cccs3)c2)CC(C)O1 (stereo not drawn)	none
CC(CO)Nc1nc(SCc2ccccc2)nc2sc3c(c12)CCC3 (stereo not drawn)	CYP2C9 inhib 56
CCC(C)C(=O)Nc1cc(C(=O)OC)cc(C(=O)OC)c1 (stereo not drawn)	CYP2C9 inhib 61
